Data published in PMC5540273 (PLoS ONE, 2017).

How the values were obtained:
Conditions in all cases: concentration: 1 μM, replicates: in singlicate; n = 1
[1] = test system: T1, MEK2
T1 construct: gene MAP2K2

[2] = test system: T2, MEK3
T2 construct: gene MAP2K3

[3] = test system: T3, MEK4
T3 construct: gene MAP2K4

[4] = test system: T4, MEK5
T4 construct: gene MAP2K5

[5] = test system: T5, MEK6
T5 construct: gene MAP2K6

[6] = test system: MELK
[7] = test system: MERTK
[8] = test system: MET
[9] = test system: T6, MINK
T6 construct: gene MINK1

[10] = test system: MKK7
[11] = test system: MKNK1
[12] = test system: MKNK2
[13] = test system: T7, MLCK
T7 construct: gene MYLK3

[14] = test system: T8, MLK1
T8 construct: gene MAP3K9

[15] = test system: MLK2
[16] = test system: MLK3
[17] = test system: MRCKA
[18] = test system: T9, MRCKB
T9 construct: gene CDC42BPB

[19] = test system: MST1R
[20] = test system: T10, MST1
T10 construct: gene STK4
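Further: KINOMEscan kinase panel screen.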

| Compound | %Inh [1] [%] | %Inh [2] [%] | %Inh [3] [%] | %Inh [4] [%] | %Inh [5] [%] | %Inh [6] [%] | %Inh [7] [%] | %Inh [8] [%] | %Inh [9] [%] | %Inh [10] [%] | %Inh [11] [%] | %Inh [12] [%] | %Inh [13] [%] | %Inh [14] [%] | %Inh [15] [%] | %Inh [16] [%] | %Inh [17] [%] | %Inh [18] [%] | %Inh [19] [%] | %Inh [20] [%] |
| --- | --- | --- | --- | --- | --- | --- | --- | --- | --- | --- | --- | --- | --- | --- | --- | --- | --- | --- | --- | --- |
| COc1cc2ncn(-c3cc(OCC4CCCO4)c(C(N)=O)s3)c2cc1OC (stereo not shown) [GSK204607] | 9 | 0 | 5 | 99.3 | 0 | 0 | 10 | 0 | 27 | 0 | 0 | 4 | 0 | 0 | 0 | 10 | 8 | 0 | 16 | 0 |
| COc1ccc(Nc2nccc(NCCNC(=O)Nc3ccccc3F)n2)cc1 [GSK1379901] | 8 | 0 | 11 | 56 | 0 | 0 | 24 | 0 | 11 | 55 | 24 | 13 | 0 | 0 | 0 | 25 | 23 | 0 | 16 | 0 |
| NC(=O)c1nnc2ccccc2c1N | 47 | 46 | 17 | 34 | 0 | 9 | 0 | 16 | 38 | 0 | 12 | 0 | 0 | 84 | 0 | 0 | 0 | 0 | 10 | 4 |
| Cc1c(O)cccc1Nc1ccnc2ccc(C(F)(F)F)cc12.Cl [GW466413] | 0 | 0 | 19 | 35 | 0 | 11 | 0 | 0 | 2 | 0 | 0 | 1 | 1 | 0 | 0 | 4 | 0 | 0 | 0 | 0 |
| Cc1cc(NCC(c2ccccc2)c2ccccc2)nc(NCc2ccc(C(F)(F)F)cc2)n1 [GW497681] | 0 | 0 | 10 | 1 | 0 | 0 | 7 | 13 | 0 | 0 | 0 | 0 | 3 | 0 | 0 | 0 | 3 | 0 | 10 | 0 |
